Source: PubChem BioAssay AID1745845 (National Center for Advancing Translational Sciences (NCATS), 2022)
“And” between values parts separate entries of the source, which are not always exact repeats. Equal values may be shown once. Among all 360,000 compounds or so, about 2,600 (0.72%) were called active. Roughly 5% stayed inconclusive and do not appear here. The call rests on the fitted dose curve; in most records, active means well fitted inhibition curve with a large enough effect; inconclusive means small, poorly fitted or top-dose-only effect; inactive means no such curve, though single readings can be large or run the other way. Shown is part of a subset that was picked to be rich in actives. Entries that show only a call come without a potency. Where a structure was tested more than once in an assay, its records may differ in their call.
Potency means the concentration at half of the fitted maximal effect.

Experiment: Primary qHTS for Inhibitors of ATXN expression; further: nearly all actives have a fitted effect of over 55% in size
Settings: HEK-293 ATXN2-luciferase reporter, luminescence, 24 h; series mostly up to 57 µM
Procedure, shortened: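 ATXN2-luciferase reporter cells (luciferase flanked by upstream and downstream ATXN2 gene portions) were treated 24 h at 37 °C with compounds at up to 57 uM. SteadyGlo luminescence gave expression; GF-AFC fluorescence gave viability.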
For `COC(=O)Cc1ccc(OCC(=O)Nc2ccc(OC(F)(F)F)cc2)cc1`, the Potency was “inactive”. In the case of `Cn1c(=O)c(C(=O)O)nn(-c2ccccc2)c1=O`, the Potency is reported as “inactive”. For `CCC(=O)Nc1nnc(S(=O)(=O)N2CCCc3ccccc32)s1`, the Potency was “inactive”. For `Cc1cccc(-n2c(=O)c3c(c4cc(C)ccc4n3C)n(CC(=O)Nc3ccccc3Cl)c2=O)c1`, the Potency was “inactive”. In the case of `Cc1ccc(S(=O)(=O)N2CCc3cc(C(=O)Nc4ccc(Cl)cc4C)ccc32)cc1`, the Potency is reported as “inactive”. For `CCOC(=O)C1=C(c2ccc(OC)cc2)C(=O)c2ccccc2C1=O`, the Potency was 5.01 µM (active). With `CCCCS(=O)(=O)c1oc(-c2cccs2)nc1S(=O)(=O)c1ccccc1` the Potency was 3.16 µM (active). For `CCOc1ccc(Nc2oc(/C=C/c3ccc(F)cc3)nc2C#N)cc1`, the Potency was “inactive”. With `CC(NCc1ccc2c(c1)nc(NC(=O)c1ccc(-c3cn[nH]c3)s1)n2CC(C)(C)O)C(C)(C)C` (stereo unspecified) the Potency was 0.968 µM (active). In the case of `Cc1ccccc1-c1nc(SCC(=O)N(C)c2ccccc2)c2c(=O)n(C)c(=O)n(C)c2n1`, the Potency is reported as “inactive”. With `Cc1cn(C)c(CC(=O)NCc2ccc(Cl)cc2)c1C(=O)O` the Potency was “inactive”. With `CCc1nc2ccc(C(=O)N(C)CCN(C)C)cn2c1N(CC)CCOC` the Potency was “inactive”. For `CO[C@]1(NC(=O)CSC(F)F)C(=O)N2C(C(=O)O)=C(CSc3nnnn3CCO)CO[C@H]21`, the Potency was “inactive”. In the case of `CN(Cc1ccccc1)C(=O)c1cccc(C(=O)N(C)Cc2ccccc2)c1`, the Potency is reported as “inactive”. For `O=C(CN1C(=O)c2ccccc2S1(=O)=O)N1CCc2ccccc21`, the Potency was 2.51 µM (active). In the case of `Cc1cc2nc(NC(=O)c3ccc(S(=O)(=O)N4CCOCC4)cc3)sc2cc1C`, the Potency is reported as “inactive”. For `CCN1CCN(C(=O)N[C@@H](C(=O)N[C@@H]2C(=O)N3[C@@H]2SC(C)(C)[C@H]3C(=O)O)c2ccccc2)C(=O)C1=O`, the Potency was “inactive”. In the case of `CCCNC(=O)CCC(=O)N1Cc2ccccc2Oc2ncccc21`, the Potency is reported as “inactive”. In the case of `Cc1ccccc1CSCCNC(=O)C1CCN(S(=O)(=O)Cc2ccccc2)CC1`, the Potency is reported as “inactive”. For `COc1ccc(C(O)c2nc(-c3ccc(OC)nc3)cs2)cc1` (stereo unspecified), the Potency was “inactive”. For `CC(C)(C)c1ccc(OCC(=O)N2CCC(c3nc4ccccc4s3)CC2)cc1`, the Potency was “inactive”. For `Cc1ccc(NC(=O)C(Cc2ccccc2)NS(=O)(=O)c2ccc3c(c2)oc(=O)n3C)cc1C` (stereo unspecified), the Potency was “inactive”. With `C=CCN(CC=C)C(=O)CN1C(=O)c2ccccc2C1=O` the Potency was “inactive”. In the case of `CC(=O)c1cccc(NC(=O)c2nc(-c3ccccc3)n(-c3cccc(C)c3)n2)c1`, the Potency is reported as “inactive”. In the case of `CC1(C(=O)NCc2cccc3ccccc23)CCN1Cc1ccc(-c2ccccc2)o1` (stereo unspecified), the Potency is reported as “inactive”. For `CC(=O)c1cccc(-c2cnc3c(NC=O)cc(-c4ccc(N(C)C)cc4)cn23)c1`, the Potency was “inactive”. In the case of `O=C1Nc2ccccc2NC(c2ccc3c(c2)OCO3)=C1N(Cc1ccc(F)cc1)C(=O)c1ccco1`, the Potency is reported as “inactive”. With `CC1(C)[C@H](O[C@H]2O[C@H](C(=O)O)[C@@H](O)[C@H](O)[C@H]2O[C@@H]2O[C@H](C(=O)O)[C@@H](O)[C@H](O)[C@H]2O)CC[C@@]2(C)[C@H]1CC[C@]1(C)[C@H]2C(=O)C=C2[C@H]3C[C@@](C)(C(=O)O)CC[C@]3(C)CC[C@]21C` the Potency was “inactive”. In the case of `CCCCN(CCCC)CCC(O)c1cc2c(Cl)cc(Cl)cc2c2cc(C(F)(F)F)ccc12` (stereo unspecified), the Potency is reported as “inactive and 31.6 µM (active)”. For `N#C/C=C/N1CCN(Cc2ccc3c(c2)OCO3)CC1`, the Potency was “inactive”. In the case of `CN1CC[C@H](c2c(O)cc(O)c3c(=O)cc(-c4ccccc4Cl)oc23)[C@H](O)C1`, the Potency is reported as 31.6 µM (active). In the case of `Cc1oc2ccc(O)c(CN3CCCCC3)c2c1C(=O)Nc1cccc(C(F)(F)F)c1`, the Potency is reported as 28.2 µM (active). For `Cc1ccc(-n2ncc3c(=O)n(Cc4cccc(C(F)(F)F)c4)cnc32)cc1C`, the Potency was “inactive”. In the case of `O=C1c2c(O)cccc2[C@@H]([C@@H]2O[C@H](CO)[C@@H](O)[C@H](O)[C@H]2O)c2cc(CO)cc(O)c21`, the Potency is reported as “inactive”. In the case of `COCCCN1CCC(NC(=O)c2cc(Cl)c(N)c3c2OCC3)CC1`, the Potency is reported as “inactive”. In the case of `CC(OC(=O)c1ccc([N+](=O)[O-])cc1)C(=O)NCC1CCCCC1` (stereo unspecified), the Potency is reported as “inactive”. In the case of `Cc1cc(Br)ccc1NC(=O)Cn1cnc2sc(C)c(S(=O)(=O)N3CCN(C)CC3)c2c1=O`, the Potency is reported as “inactive”. With `COc1cccc(C(=O)NCC(=O)OCc2cc(=O)n3ccsc3n2)c1` the Potency was “inactive”. For `Cc1cccc(C(C)C)c1NC(=O)C(NS(=O)(=O)c1cccc2nsnc12)c1ccccc1` (stereo unspecified), the Potency was “inactive”. In the case of `Cc1ccc(C(NC(=O)C2CCN(CCOc3ccc(Cl)cc3Cl)CC2)c2ccccn2)cc1` (stereo unspecified), the Potency is reported as 28.2 µM (active). For `CC(=O)OC[C@@H]1O[C@@H](n2ccc(=O)[nH]c2=O)[C@H](OC(C)=O)[C@H]1OC(C)=O`, the Potency was “inactive”. With `O=C1NCCc2[nH]c(-c3ccncc3)cc21` the Potency was 6.11 µM (active). In the case of `CNC(=O)c1ccsc1NC(=O)c1ccc(S(=O)(=O)N2CCOCC2)cc1`, the Potency is reported as “inactive”. With `COc1ccc(CNc2nc(-c3ccccc3)nn2C(=O)c2ccccc2OC)cc1` the Potency was “inactive”. For `O=C(Nc1nc2ccc([N+](=O)[O-])cc2s1)c1ccc(S(=O)(=O)N2CCCc3ccccc32)cc1`, the Potency was 13.4 µM (active). For `CC1(C)OC(=O)C2=C(C[C@@H](C3CCCCC3)O[C@@H]2c2ccc(Cl)cc2)O1`, the Potency was “inactive”. With `Cc1ccc(C)c(N2CCN(C(=O)C3CCC(CNS(=O)(=O)c4cccs4)CC3)CC2)c1` (stereo unspecified) the Potency was “inactive”. In the case of `Cc1ccc2nc(CNC(=O)c3ccccc3)[nH]c2c1`, the Potency is reported as “inactive”. With `Cc1nc(Nc2ccccc2C)c2cnn(C)c2n1` the Potency was “inactive”. For `Cc1nn(-c2ccc(F)cc2)c(-n2cccc2)c1C(=O)N1CCN(c2ccccc2)CC1`, the Potency was “inactive”. For `COc1ccccc1-n1nnnc1S(=O)(=O)Cc1ccc(Cl)cc1`, the Potency was 14.1 µM (active). In the case of `CCOC(=O)c1c(C)oc2nc(C)nc(Nc3ccc(CC)cc3)c12`, the Potency is reported as “inactive”. For `CO[C@H]1O[C@@H]2O[C@@]3(C)CC[C@@H]4[C@@H](C)CC[C@@H]([C@H]1C)[C@@]24OO3`, the Potency was “inactive”. In the case of `O=C(/C=C/c1ccc([N+](=O)[O-])o1)NNC(=O)c1ccc(F)cc1`, the Potency is reported as 6.31 µM (active). With `CCC(=O)N1CCc2cc(S(=O)(=O)NC(CC(C)C)C(=O)NCCc3cccc(C)c3)ccc21` (stereo unspecified) the Potency was “inactive”. With `O=C(CNC(=O)c1cccnc1)N/N=C/c1cc(Br)c(O)c(Br)c1` the Potency was “inactive”. For `CC(C)Sc1oc(-c2cccs2)nc1S(=O)(=O)c1ccc(Cl)cc1`, the Potency was “inactive”. For `O=[N+]([O-])c1ccc(C=Nc2ccc(Cl)cc2Cl)s1`, the Potency was 12.6 µM (active). With `COc1ccccc1OCCCn1c(-c2ccc(Cl)cc2)nc2ccccc2c1=O` the Potency was “inactive”. In the case of `CCCn1c2ccccc2c2cnn(CC(=O)NCCCN3CCCCC3CC)c(=O)c21` (stereo unspecified), the Potency is reported as “inactive”. In the case of `COc1ccc(OC)c(NC(=O)/C=C/c2ccc(C)o2)c1`, the Potency is reported as “inactive”.
